According to the supplement of paper PMC6555819:

What was measured:
Assay in all cases: PBM binding z-score (relative to random genomic background probes); higher = stronger binding; sequences stand for … in GC…GCGATTGACAGCGTAGAATGAAGG
[1] = test system: FXR:RXRa (NR concentration 270 nM, RXRa partner concentration 90 nM)
Method in brief: (§1)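 Regression normalization was applied to scanned fluorescence from custom Agilent 4×180K protein-binding microarrays. Before scanning, arrays were incubated 1 h with ligand-free nuclear receptor dimers, and binding was detected with antibodies against each partner (one per run). Binding z-scores use the random background probes as reference.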

[2] = test system: LXRa:RXRa (NR concentration 270 nM, RXRa partner concentration 90 nM)
Method in brief: as §1

[3] = test system: LXRa homodimer (NR concentration 270 nM)
Method in brief: as §1

[4] = test system: LXRb:RXRa (NR concentration 270 nM, RXRa partner concentration 90 nM)
Method in brief: as §1

[5] = test system: LXRb homodimer (NR concentration 270 nM)
Method in brief: as §1

[6] = test system: PPARa:RXRa (NR concentration 270 nM, RXRa partner concentration 90 nM)
Method in brief: as §1

[7] = test system: PPARg:RXRa (NR concentration 180 nM, RXRa partner concentration 90 nM)
Method in brief: as §1

[8] = test system: PPARg:RXRa 270nM:90nM, anti-RXR (NR concentration 270 nM, RXRa partner concentration 90 nM)
Method in brief: as §1

[9] = test system: PPARg:RXRa 30nM:10nM, anti-RXR (NR concentration 30 nM, RXRa partner concentration 10 nM)
Method in brief: as §1

[10] = test system: PPARg:RXRa 90nM:30nM, anti-RXR (NR concentration 90 nM, RXRa partner concentration 30 nM)
Method in brief: as §1

[11] = test system: PPARg:RXRa DBDmut IVT, anti-RXR (DBD mutation: RXRa K156A/R161A, NR concentration 270 nM, RXRa partner concentration 90 nM)
Method in brief: as §1

[12] = test system: PPARg:RXRa IVT, anti-PPARg (NR concentration 270 nM, RXRa partner concentration 90 nM)
Method in brief: as §1

[13] = test system: PPARg DBDmut:RXRa IVT, anti-PPARg (DBD mutation: PPARg1 K132A/R137A, NR concentration 270 nM, RXRa partner concentration 90 nM)
Method in brief: as §1

[14] = test system: PPARg DBDmut IVT, anti-PPARg (DBD mutation: PPARg1 K132A/R137A, NR concentration 270 nM)
Method in brief: as §1

[15] = test system: PPARg homodimer (NR concentration 180 nM)
Method in brief: as §1

[16] = test system: PXR:RXRa (NR concentration 270 nM, RXRa partner concentration 90 nM)
Method in brief: as §1

[17] = test system: PXR homodimer (NR concentration 270 nM)
Method in brief: as §1

[18] = test system: RARa:RXR (NR concentration 270 nM, RXRa partner concentration 90 nM)
Method in brief: as §1

[19] = test system: RARa homodimer (NR concentration 270 nM)
Method in brief: as §1

[20] = test system: RARb:RXRa (NR concentration 270 nM, RXRa partner concentration 90 nM)
Method in brief: as §1

Sequence | PBM binding z-score [1] | PBM binding z-score [2] | PBM binding z-score [3] | PBM binding z-score [4] | PBM binding z-score [5] | PBM binding z-score [6] | PBM binding z-score [7] | PBM binding z-score [8] | PBM binding z-score [9] | PBM binding z-score [10] | PBM binding z-score [11] | PBM binding z-score [12] | PBM binding z-score [13] | PBM binding z-score [14] | PBM binding z-score [15] | PBM binding z-score [16] | PBM binding z-score [17] | PBM binding z-score [18] | PBM binding z-score [19] | PBM binding z-score [20]
CTACCAAGGTGAACAATGTCGTTGATTACTATTC | 0.559 | 0.263 | 0.0434 | 0.937 | 0.00375 | 1.37 | 0.621 | 0.75 | 0.226 | 0.326 | 2.67 | 2.51 | 0.151 | 0.164 | 0.475 | 0.327 | -0.0411 | 0.755 | 0.471 | 1.67
CAAACTAGGTCACCGGAAGGTGAAAGTCCGCATG | 4.95 | 3.97 | 0.466 | 3.14 | 0.0268 | 5.42 | 9.29 | 7.34 | 5.78 | 7.31 | 8.74 | 8.89 | 2.99 | 0.925 | 4.64 | 2.98 | 0.142 | 4.74 | 0.555 | 4.54
CCGACTGGGGCAACGTTACCATAACGCACAGCCA | -0.667 | -0.521 | -0.397 | -0.465 | -1.01 | 0.0876 | 1.64 | 0.667 | -0.502 | -0.136 | 4.02 | 3.62 | -0.725 | -0.25 | -0.224 | -0.885 | -0.271 | -0.695 | -0.177 | 0.224
GCATATAGGTAATACAAGGTGAAAGGCCGATTGT | 0.496 | 1.99 | 0.36 | 0.488 | -0.248 | 1.97 | 2.16 | 2.86 | 1.05 | 2.2 | 3.82 | 3.44 | 0.554 | 0.825 | 0.878 | 0.592 | 0.222 | 1.66 | 0.91 | 0.547
CGACCTAGGTCATCCAGGACAGTGAATACATTGA | 5.2 | 3.44 | 0.586 | 2.78 | 0.0681 | 4.33 | 3.93 | 3.43 | 1.07 | 2.59 | 3.28 | 3.89 | -0.0715 | 0.195 | 2.02 | 2.45 | 0.923 | 3.21 | 0.643 | 4
ATCGAAAGGTCGAAGGCGAGTATACCCACCCGAA | 4.01 | 3.3 | 0.25 | 2.4 | 0.608 | 3.71 | 2.33 | 2.5 | 0.887 | 1.49 | -0.0271 | 1.19 | 0.286 | 0.268 | 1.03 | 2.14 | -0.132 | 2.87 | 0.519 | 3.57
ATCTCTAGGTAAGGATAGTTCAGTGAATGCAAAT | 0.343 | 0.874 | 0.613 | 0.271 | 0.693 | 0.427 | 0.279 | 0.182 | 0.215 | 0.134 | 1.23 | 1.1 | 0.846 | 0.942 | 0.983 | 0.619 | 0.997 | 0.17 | 1.04 | 0.741
CGAACGCGGGCATGAGTTGATAGCAAATGCCGAT | -0.653 | -0.715 | -0.461 | -0.883 | -1.24 | -0.441 | 0.36 | -0.484 | -0.861 | -0.633 | -0.0191 | -0.364 | -0.145 | -0.957 | -0.435 | -0.69 | -0.265 | -0.878 | -0.807 | -0.0245
GCTGCTAGGTCAGGTTGGTCAGCTGACGGGTACG | 1.19 | 0.902 | -0.423 | 0.356 | -0.106 | 1.26 | 0.207 | 1.04 | -0.528 | 0.514 | 2.92 | 2.16 | 0.00411 | -0.207 | 1.24 | 0.407 | -0.471 | 0.946 | -0.516 | 3.17
CCTACTGGTCCACGAAAGGTCATTGATTCAGTGA | 3.9 | 4.86 | 5.19 | 4.6 | 1.21 | 4.38 | 1.3 | 3.07 | 0.699 | 2.22 | 0.842 | 1.87 | 0.736 | -0.00763 | 4.11 | 5.53 | 3.24 | 5.86 | 2.86 | 3.95
GCTGCTAAGTCAACTGATGGTCAGCTAAAGCTCG | -0.765 | -0.562 | -0.539 | -0.754 | -1.04 | -0.555 | -0.342 | -0.538 | -0.793 | -0.507 | -0.284 | -0.667 | -2.15 | -1.17 | -0.917 | -0.575 | -1.21 | -0.177 | -1.24 | 0.174
CCTCGGAGGACAGAAGGTAAGAGCTGTCCGCTTT | -0.304 | -0.532 | -0.965 | -1.02 | -1.17 | -0.652 | -0.402 | -0.815 | -1.03 | -0.914 | -0.432 | -0.658 | -1.58 | -1.77 | -0.354 | -0.918 | -0.487 | -0.713 | -0.583 | 0.19
CCTACTGGGCCAAGGTCATTGATCAGTCAAAGCA | 2.95 | 3.12 | 1.06 | 2.74 | -0.497 | 4.1 | 4.15 | 4.44 | 1.5 | 3.81 | 3.5 | 4.5 | -0.374 | -1.03 | 1.27 | 3.3 | 0.534 | 3.29 | -0.4 | 3.27
TCCAGTTGGTCAAAGGTCACACACTCGAAATGCG | 6.2 | 5.79 | 3.85 | 5.42 | 1.6 | 6.51 | 11 | 9.65 | 9.86 | 10.3 | 3.32 | 6.12 | 2.97 | 1.98 | 5.35 | 6.28 | 2.67 | 7.69 | 3.44 | 5.08
